Laboratory results published in PubChem BioAssay (NCI).
The panel holds about 83,000 compounds, 20% with a hit somewhere; the sample as a whole holds those more often.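 Cell lines were cultured in 96-well plates, exposed to a single compound concentration, and assessed for percent growth 48 hours later.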 Calls of active or inactive are those of the source. How the source made its calls: active means growth percent below 10; inactive means the rest.

tested on: HL-60(TB) leukemia; test: NCI-60 one-dose screen, 48 h (100 = growth as untreated, 0 = no growth, -100 = all killed); conditions: 10 µM unless noted

Row | SMILES | growth
1 | COc1ccc2c(c1)c(-c1nc(-c3c[nH]c4ncccc34)cs1)cn2CCN | 41.2% (inactive)
2 | CCCn1c(=S)sc2c(NNC(C)=O)nc(C)nc21 | 58.1% (inactive)
3 | COCCCNc1nc(NC(=O)c2cc(OC)cc(OC)c2)cc(-c2cccnc2)n1 | 90.2% (inactive)
4 | O=C(CN(C(=O)Cn1c(=O)n2nnnc2c2ccccc21)c1ccccc1C(F)(F)F)Nc1ccc(C(F)(F)F)cc1 | 101% (inactive)
5 | O=C(/C=C/c1ccccn1)c1ccccc1O | 13.1% (inactive)
6 | CC(C)C[C@@H](NC(=O)[C@@H](Cc1ccccc1)NC(=O)c1cnccn1)B1Oc2ccc(C[C@H](NC(=O)[C@H](Cc3ccc4c(c3)OB([C@@H](CC(C)C)NC(=O)[C@@H](Cc3ccccc3)NC(=O)c3cnccn3)O4)NC(=O)[C@@H](N)CC3CCC4OB([C@@H](CC(C)C)NC(=O)[C@@H](CC5CCCCC5)NC(=O)C5CNCCN5)OC4C3)C(=O)NCCCC[C@@H]3NC(=O)[C@@H](Cc4ccccc4)NC(=O)[C@H](CC(=O)O)NC(=O)CNC(=O)[C@H](CCCNC(=N)N)NC3=O)cc2O1 (some centres undefined) | -2.54% (active)
7 | COc1cc(/C=C/C(=O)C(=Cc2ccc(F)c(F)c2)C(=O)/C=C/c2ccc(O)c(OC)c2)ccc1O | 16.6% (inactive)
8 | Cc1ccc2sc3c(NCCN)nc4ccccc4c3c(=O)c2c1 | 53.3% (inactive)
9 | O=S(=O)(NCCCNc1nccc(-c2c(-c3ccc(F)cc3)nc3sccn23)n1)c1ccc2ccccc2c1 | 34.8% (inactive)
10 | CC(C)NC[C@@H](C(=O)N1CCN(c2ncnc3c2[C@H](C)C[C@H]3O)CC1)c1ccc(Cl)cc1 | 82% (inactive)
11 | O=C(NCCNc1nccc(-c2c(-c3cccc(O)c3)nc3sccn23)n1)Nc1cccc(C(F)(F)F)c1 | 36.4% (inactive)
12 | Nc1ncnc(N)c1NC(=O)c1ccc(OCc2ccccc2)cc1 | 108% (inactive)
13 | COc1ccc(-c2nc3ncccn3c2/C=C/C(=O)c2cc(OC)c(OC)c(OC)c2)cc1 | 1.2% (active)
14 | COc1ccc(C(=O)COc2cccc(/C=C3\Oc4ccc5ccccc5c4C3=O)c2)cc1 | 90.7% (inactive)
15 | C=CC1(C)C(O[Si](C)(C)C(C)(C)C)CC2C3OC(=O)NC31c1cccc3c1[C@H](C(=O)N3C)C2(C)C (some centres undefined) | 22.9% (inactive)
16 | CCN(CC)CCOc1ccc(Nc2ncc3cc(-c4c(Cl)cccc4Cl)c(=O)n(CCOC)c3n2)cc1 | -19.2% (active)
17 | CN(C)CC#Cc1ccc2ncc(C#N)c(Nc3ccc(F)c(Cl)c3)c2c1 | 26.8% (inactive)

Row | SMILES | growth
18 | C/C(=C(/c1ccccc1)c1ccc(N2C(=O)c3cccc4c(N5CCN(C)CC5)ccc(c34)C2=O)cc1)c1ccccc1 | 99.3% (inactive)
19 | CNC(=O)c1cnc(C)nc1-c1cc(C(C)(C)C)c(O)c(C(C)(C)C)c1 | 91.1% (inactive)
20 | C=C(c1ccc(OC)c(/C=C/C(=O)c2cc(OC)c(OC)c(OC)c2)c1)c1cc(OC)c(OC)c(OC)c1 | 12.8% (inactive)
21 | O=C1COCCN1c1ccc(NCc2cn(Cc3ccccc3)c3ccccc23)cc1 | 99.1% (inactive)
22 | COc1ccc(C(O)c2cc3c(N)c(C(=O)Nc4cccc(Br)c4)sc3nc2C)cc1 (centres undefined) | -5.69% (active)
23 | C/C(=C\CCc1ccsc1)CC/C=C(\C)CCCN1CCN(CCO)CC1 | -38.3% (active)
24 | CC/C(=C(\c1ccc(O)cc1)c1ccc(OCCN(C)CCN(C)C(=O)CCCCC(=O)c2c(C)[nH]c(/C=C3\N=C(c4ccc[nH]4)C=C3OC)c2C)cc1)c1ccccc1 | 103% (inactive)
25 | COc1ccc(NC(=O)Nc2ccc(-c3ccc(OC)c(OC)c3)nc2C)cc1 | 85.7% (inactive)
26 | O=C(Cc1ccc(/C=C/C(=O)c2ncc[nH]2)cc1)Nc1cc(F)c(F)c(F)c1 | 7.25% (active)
27 | CCCCN(CCCC)C(=O)CC | 97.3% (inactive)
28 | COc1ccc(C2=C(c3ccccc3)c3ccc(OC(C)=O)cc3OC2(C)C)cc1 | -17.1% (active)
29 | CCOC(=O)c1cnc2ccc(Br)cc2c1Nc1cccc(S(=O)(=O)NC)c1 | 119% (inactive)
30 | Fc1cnc(NC2CC2)nc1-c1cnc2ccc(N3CCOCC3)cn12 | -15.5% (active)
31 | C/C=C/C1OCC(CC)C(CCC)O1 (centres undefined) | 88.1% (inactive)
32 | CS(=O)(=O)c1ccc(C(=O)N/N=C/c2ccc3c(c2)OCO3)cc1 | 57% (inactive)
33 | CNC(=O)NN | 64% (inactive)
34 | CN(C)C1CN(C(=O)c2cc(-c3ccc4ncnc(N5CCc6cc(F)c(Cl)cc65)c4c3)cnc2N)C1 | -1.16% (active)
